Test results published in PubChem BioAssay AID1159580 (chemical genetic matrix, 2015).
Where “and” joins values, the source holds several entries; their conditions need not be identical. Equal values may be shown once. About 2,000 (36%) of roughly 5,500 compounds were called active. Roughly 18% stayed inconclusive and do not appear here. Cut-off read from the data, not from the text of the source: active = normalized growth mostly below about 0.91 (no sharp cut-off); inconclusive = no clear call, values can overlap the other calls; inactive = mostly above about 0.92. This is one part of the list.

Test: chemical genetic growth profiling, strain panel (AID 1159580);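 note: tested at 20 µM; growth read once vehicle control cultures reached saturation at 30 °C; 1 = growth at the plate median or of vehicle wells; lower values mean less growth of the strain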
Details: S. cerevisiae deletion strains, growth OD

Measured: normalized growth

CN1CCN2c3ccccc3Cc3ccccc3C2C1 (stereo unspecified)
inactive: locus YAL013W, strain DEP1, hits give low values 1.01 and 0.984 | locus YAL021C, strain ccr4, hits give low values 0.97 | locus YAL026C, strain drs2, hits give low values 0.999 | locus YAL030W, strain snc1, hits give low values 1 | locus YAL040C, strain CLN3, hits give low values 1.01 | locus YBL061C, strain skt5, hits give low values 0.998 | locus YBR009C, strain hhf1, hits give low values 0.987 | locus YBR021W, strain FUR4, hits give low values 0.992 | locus YBR023C, strain chs3, hits give low values 0.994 | locus YBR171W, strain sec66, hits give low values 1.02 | locus YBR229C, strain ROT2, hits give low values 1.01 | locus YBR231C, strain swc5, hits give low values 0.996 | locus YBR279W, strain paf1, hits give low values 1 | locus YCL011C, strain gbp2, hits give low values 1 | locus YCL016C, strain dcc1, hits give low values 0.994 | locus YCL029C, strain bik1, hits give low values 0.99 | locus YCL061C, strain MRC1 (second series), hits give low values 0.995 | locus YCL061C, strain MRC1, hits give low values 0.999 | locus YCL069W, strain vba3, hits give low values 0.998 | locus YCR088W, strain abp1, hits give low values 1 | locus YDL005C, strain med2, hits give low values 1.01 | locus YDL035C, strain GPR1, hits give low values 1.03 | locus YDL040C, strain nat1, hits give low values 1 | locus YDL074C, strain BRE1, hits give low values 1.03 | locus YDL101C, strain DUN1, hits give low values 1.02 | locus YDL134C, strain PPH21, hits give low values 1.01 | locus YDL185W, strain tfp1, hits give low values 0.982 | locus YDL192W, strain arf1, hits give low values 0.989 | locus YDR001C, strain nth1, hits give low values 1.01 | locus YDR069C, strain doa4, hits give low values 0.986 | locus YDR101C, strain arx1, hits give low values 0.985 | locus YDR137W, strain rgp1, hits give low values 1.01 | locus YDR150W, strain NUM1, hits give low values 1.01 and 0.988 | locus YDR159W, strain sac3, hits give low values 0.988 | locus YDR162C, strain NBP2, hits give low values 1.05 | locus YDR195W, strain ref2 0.972 | locus YDR297W, strain sur2, hits give low values 1.01 | locus YDR318W, strain mcm21, hits give low values 0.979 | locus YDR334W, strain swr1, hits give low values 1 | locus YDR335W, strain msn5, hits give low values 1 | locus YDR363W, strain ESC2, hits give low values 0.983 | locus YDR388W, hits give low values 0.99 | locus YDR392W, strain spt3, hits give low values 0.881 | locus YDR502C, strain sam2, hits give low values 0.982 | locus YEL003W, strain gim4, hits give low values 0.997 | locus YEL037C, strain rad23, hits give low values 1 | locus YEL061C, strain CIN8 (second series), hits give low values 1.01 | locus YEL061C, strain CIN8, hits give low values 1.01 | locus YER002W, strain NOP16, hits give low values 0.998 | locus YER015W, strain faa2, hits give low values 1 | locus YER016W, strain bim1, hits give low values 0.991 | locus YER110C, hits give low values 0.985 | locus YER111C, strain swi4, hits give low values 0.993 | locus YER155C, strain BEM2 (second series), hits give low values 0.978 | locus YER155C, strain BEM2, hits give low values 1.01 | locus YER167W, strain BCK2, hits give low values 1.02 | locus YFR010W, strain ubp6, hits give low values 1.01 | locus YGL078C, strain dbp3, hits give low values 0.981 | locus YGL086W, strain mad1, hits give low values 0.988 | locus YGL167C, strain pmr1, hits give low values 1 | locus YGL173C, strain kem1, hits give low values 1.01 | locus YGL227W, strain vid30, hits give low values 1.01 | locus YGL240W, strain doc1, hits give low values 0.979 | locus YGL248W, strain PDE1, hits give low values 1.01 | locus YGL253W, strain hxk2, hits give low values 1.01 | locus YGR078C, strain PAC10, hits give low values 1.03 and 1.01 | locus YGR135W, strain pre9, hits give low values 0.977 | locus YGR229C, strain SMI1, hits give low values 1.01 and 0.95 | locus YGR252W, strain gcn5, hits give low values 0.964 | locus YHR013C, strain ard1, hits give low values 0.939 | locus YHR027C, strain rpn1, hits give low values 1 | locus YHR030C, strain SLT2, hits give low values 1.01 and 0.992 | locus YHR079C, strain IRE1 (second series), hits give low values 0.987 | locus YHR079C, strain IRE1, hits give low values 0.987 | locus YHR094C, strain hxt1, hits give low values 0.989 | locus YHR129C, strain ARP1, hits give low values 1.01 | locus YHR142W, strain chs7, hits give low values 0.997 | locus YHR200W, strain rpn10, hits give low values 0.995 | locus YIL066C, strain RNR3, hits give low values 1.02 | locus YIL073C, strain SPO22, hits give low values 1.01 | locus YIL125W, strain kgd1, hits give low values 0.989 | locus YIR030C, strain dcg1, hits give low values 0.984 | locus YJL092W, strain hpr5, hits give low values 1 | locus YJL095W, strain BCK1 (second series), hits give low values 0.999 | locus YJL095W, strain BCK1, hits give low values 1.01 and 0.988 | locus YJL115W, strain asf1, hits give low values 1 | locus YJL129C, strain trk1, hits give low values 0.99 | locus YJL134W, strain LCB3, hits give low values 1.01 | locus YJL154C, strain vps35, hits give low values 1 | locus YJL164C, strain tpk1, hits give low values 0.978 | locus YJL166W, strain qcr8, hits give low values 0.987 | locus YJL168C, strain set2, hits give low values 0.991 | locus YJL187C, strain SWE1 (second series), hits give low values 1.01 | locus YJL187C, strain SWE1, hits give low values 1 | locus YJR043C, strain POL32, hits give low values 1 | locus YJR066W, strain TOR1, hits give low values 0.932
